# Sampled rows, rich in hits. Any-hit rate of the full collection: about 19%.
# HT1080 IDH1KD tx – HT-1080 IDH1 knockdown cell toxicity (counter line); Potency, µM (highest dose often 46.1 µM), for inactives: at the highest dose activity, negative = toxicity, most hits filed as cytotoxic; 360,000 tested, 2% active; HT-1080 IDH1 knockdown viability, ATP luminescence, 48 h; AID 686971;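 also: potency is read from the fitted curve at half-maximal effect; 0% = DMSO wells and -100% = cell-free medium wells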
#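 HT-1080-IDH1KD cells (IDH1 knocked down), 750/well in RPMI with 5% FBS, treated with compound 48 h at 37 degrees C. Viability by CellTiter-Glo luminescence, normalised to DMSO and no-cell wells; concentration-response curves classed.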
# DT40 TDP1 CPT – growth inhibition of DT40 Tdp1-/-;hTDP1 cells with camptothecin (screen for TDP1 inhibitors); 420,000 tested, 12% active; chicken DT40 Tdp1-/-;hTDP1 cells + 20 nM CPT, ATP luminescence, 48 h; Potency, µM (top dose mostly 46.2 µM), inactives show top-dose activity change, negative = growth inhibition, usual class: inhibitors; also: potency is read from the fitted curve at half-maximal effect; nearly all actives have a fitted effect of over 55% in size
#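 Chicken DT40 Tdp1-/- cells complemented with human TDP1, 400 cells/well, exposed to compounds plus 20 nM camptothecin for at least 48 h at 37 C; viability read as ATP content by CellTiter-Glo luminescence.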
# HT1080NT lethal – kills 2HG-producing HT-1080-NT fibrosarcoma cells; HT-1080-NT fibrosarcoma viability, CellTiter-Glo ATP luminescence, 48 h; Potency, µM (doses to about 46.1 µM), for the others: at the top dose activity, negative = less viability, most hits filed as cytotoxic; 360,000 tested, 1.6% active; AID 686970;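 also: NT is the 2HG producing partner of a matched IDH1 knockdown line; potency is read from the fitted curve at half-maximal effect; 0% = DMSO-treated cells and -100% = media-only wells without cells; nearly all actives have a fitted effect of over 55% in size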
#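 Toxicity toward the 2HG-producing NT line was scored as %Activity, normalised to DMSO and no-cell wells, from CellTiter-Glo luminescence after 48 hours' treatment.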
# TDP1 cell noCPT – qHTS for Inhibitors of human tyrosyl-DNA phosphodiesterase 1 (TDP1): qHTS in cells in absence of CPT; 420,000 tested, 15% active; DT40 Tdp1-/- hTDP1 cells, no CPT, ATP luminescence, 48 h; AID 686978, 2013; Potency, µM (series often up to 46.2 µM), without a hit: at the top dose activity change, negative = growth inhibition, usual class: inhibitors; also: potency is read from the fitted curve at half-maximal effect; nearly all actives have a fitted effect of over 55% in size
#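 Stably hTDP1-transfected Tdp1-null chicken DT40 cells were treated with library compounds minus camptothecin and grown for at least 48 hr at 37 °C, after which cellular ATP was quantified by luminescence.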
# IL-1B inflam inh – blocks inflammasome-driven IL-1 beta release. THP-1 LPS/ATP IL-1B secretion, AlphaLISA, 16 h; stronger effect = lower value. activity change, % at 57.5 µM. 360,000 tested, 4.7% active; in the data active = activity change below about -50%; inconclusive = mostly about -30% to -49%
#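 THP-1 cells pretreated 1 hr with compounds (up to 57.5 uM final), then stimulated with LPS (250 ng/mL final) plus ATP (1.25 mM final); secreted IL-1B measured by AlphaLISA after 16 hr, decreased signal indicating inhibition.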
# An asterisk follows results filed as active; i = inactive; ? = inconclusive; / = no result given; [ ] = dose if it differs, or a comment. Unless noted, calls follow the shape of the dose curve; as a rule, active = well fitted curve in the direction sought with a large enough effect; inconclusive = small, poorly fitted or top-dose-only effect, or another doubt; inactive = no such curve, though single readings can be large; an effect the other way counts as inactive or inconclusive. Unless noted, % is scaled to controls: 0 for no effect and ±100 for the full control effect.
SMILES,HT1080 IDH1KD tx,DT40 TDP1 CPT,HT1080NT lethal,TDP1 cell noCPT,IL-1B inflam inh
Cc1ccc(-n2nc(C)c3c(C(=O)NCc4ccccc4)cc(C4CC4)nc32)cc1,/,-18.0%,/,-20.8%,/
O=C1CCC(C(=O)N2CCSCC2)CN1Cc1cccc(C(F)(F)F)c1 (stereo not given),0.1%,-6.2%,-0.4%,0.7%,i
COc1ccc(S(=O)(=O)c2c(O)c3ccc(C(=O)Nc4cccc(F)c4)cc3[nH]c2=O)cc1,12.8%,5.8%,-0.9%,-2.6%,-5.2
Cc1c(Cl)cccc1NC(=O)c1ccc2c(c1)nnn2C1CCCC1,/,2.59µM*,/,2.59µM*,/
COc1ccc(C(=O)Nc2ccc3c(c2)OCCO3)cc1,?,-28.0%,-15.7%,-15.0%,-15.0
CCOc1cccc(/C=N/Nc2nc(N3CCCC3)nc(N3CCCC3)n2)c1O,2.1%,16.4µM*,23.8%,13µM*,-107.9*
Cc1cc(C)n(CC(=O)NC2CCCCC2C)c(=O)c1C#N (stereo not given),9.8%,-6.4%,7.8%,1.8%,-13.0
CCCCCCCCN1C(=O)[C@H](CC(=O)NCC2CCCCC2)C[C@@]2(C(=O)OCC)CCC=C12,?,16.4µM*,?,18.4µM*,-25.3
COc1ccccc1C1CC(=O)NC(C)=C1C(=O)OCC(C)C (stereo not given),-13.5%,11.6µM*,-11.1%,13µM*,15.4
CCn1nc(C)c(CNC(=O)c2cc(COc3ccccc3SC)on2)c1C,-9.3%,20.6µM*,-9.6%,?,-11.8
CCC(C)Sc1ccc([C@H]2N[C@@](C)(C(=O)OC)[C@H]3C(=O)N(C)C(=O)[C@@H]23)cc1 (stereo not given in full),8.0%,-29.0%,10.1%,?,16.7
CCCCn1c(-c2csc(CC)c2)n[nH]c1=S,7.7%,20.6µM*,1.4%,?,15.5
COc1cc(C2c3cc4c(cc3OC(Nc3ccc(C(=O)O)cc3)C2C)OCO4)cc(OC)c1OC (stereo not given),?,1.3µM*,0.517µM*,1.16µM*,-8.4
NC(=S)NN=C1c2cc(Cl)ccc2-c2c1cc(Cl)cc2[N+](=O)[O-],6.7%,?,6.6%,?,18.9
Cc1cccc(C(C)C)c1NC(=O)Cn1c(=O)oc2cc(S(=O)(=O)N3CCCC3)ccc21,/,18.4µM*,/,14.6µM*,/
COc1ccc(/C=C/C(=O)NC(=S)NNC(=O)c2ccco2)cc1OC,3.5%,?,-0.2%,23.1µM*,8.6
Cc1cc(C=C2C(=O)c3ccccc3C2=O)c(C)n1-c1cccc(C(=O)O)c1,0.7%,?,3.8%,?,16.2
COc1cnc(-c2ccccn2)nc1Oc1cccc(Cl)c1,1.8%,18.4µM*,-1.5%,8.2µM*,5.4
NCCCC[C@@H](C(=O)NCCCCCCCCCCC(=O)N1CCNCC1)n1cc(CCO)nn1,1.1%,6.9%,5.1%,-14.2%,1.6
COc1ccc(S(=O)(=O)Nc2cc(C(C)C)c(O)cc2C)cc1,-10.6%,?,-20.2%,?,-8.1
c1ccc(CN2CCN(c3nc(NCc4ccco4)c4ccccc4n3)CC2)cc1,?,?,-24.0%,23.1µM*,-64.0*
Cc1cc(NC(=O)CCCSc2nc(-c3ccco3)cc(C(F)(F)F)n2)no1,2.1%,-0.2%,12.8%,-27.4%,2.3
Cc1ccc(NC(=O)c2cncc(Br)c2)c(O)c1,0.8%,-18.4%,0.2%,?,-9.0
CC12CCC(C(=O)Nc3cccc(Cl)c3)(C(Br)C1=O)C2(C)C (stereo not given),-10.2%,?,-13.6%,18.4µM*,14.1
CCCCOC(=O)c1c(C)oc2c1cc(NS(=O)(=O)c1cc(OC)ccc1OC)c1ccccc12,/,?,/,20.6µM*,/
SMILES,HT1080 IDH1KD tx,DT40 TDP1 CPT,HT1080NT lethal,TDP1 cell noCPT,IL-1B inflam inh
CCOC(=O)c1c(NC(=O)c2ccccc2)sc2c1CCc1ccccc1-2,6.0%,?,1.1%,?,25.2
COc1ccccc1NC(=O)c1oc2ccccc2c1NC(=O)COc1cccc(C)c1,/,-8.9%,/,0.6%,/
C[C@@H]1CCCCCCCCC(=O)OCCN1C(=O)OC(C)(C)C,23.5%,16.4µM*,14.6%,?,20.8
Cc1ccc(-c2ccc(CN3C(C)C(=O)N(Cc4cn(CCC5OCCO5)nn4)CCS3(=O)=O)cc2)cc1 (stereo not given),-5.4%,16.4µM*,-6.7%,?,-10.6
COc1cc(CN2C(=O)C(NC(=O)c3ccco3)(C(F)(F)F)C3=C2CC(C)(C)CC3=O)cc(OC)c1 (stereo not given),0.4%,-22.6%,-10.6%,?,-18.3
O=C(COC(=O)c1cc(S(=O)(=O)N2CCOCC2)ccc1F)Nc1ccccc1C(F)(F)F,1.2%,-11.6%,2.8%,-11.2%,17.3
Cc1cccc(NC(=S)N=Nc2c(O)[nH]c3ccccc23)c1,?,3.26µM*,?,4.61µM*,14.8
COc1ccc(N2CCN(CCNC(=O)c3ccc4c(c3)[nH]c(=S)n3c5ccccc5nc43)CC2)cc1,-29.0%,4.61µM*,?,2.06µM*,-1.6
Cc1ccc(C(O)c2nc3ccccc3n2C(C)C)cc1 (stereo not given),-6.8%,?,-4.2%,?,-11.3
Cc1cc(C)cc(N(CCC(=O)Nc2nnc(C)s2)S(=O)(=O)c2ccc(Cl)cc2)c1,-22.4%,?,-17.7%,23.1µM*,30.3
O=C(CC1(O)C(=O)Nc2ccc(Br)cc21)c1ccccc1 (stereo not given),-2.9%,?,-19.0%,25.9µM*,72.6
CC(=O)Nc1ccc(N2C(C(C)=O)=NN(c3ccc(Cl)cc3)C2c2sccc2C)cc1 (stereo not given),7.94µM*,23.1µM*,?,23.1µM*,-7.1
O=S(=O)(c1ccccc1)N(CC1CO1)c1cccc2ccccc12 (stereo not given),?,20.6µM*,-18.3%,23.1µM*,-68.6*
CCn1c(SCc2nc(-c3ccccc3)no2)nnc1-c1cccs1,-0.5%,?,-4.9%,-26.2%,12.6
O=S(=O)(NCC(c1cccnc1)N1CCN(c2ccccc2F)CC1)c1cccs1 (stereo not given),0.7%,14.6µM*,4.5%,?,-10.6
CCOC(=O)C1(Cc2ccccc2)CCCN(Cc2ccncc2)C1 (stereo not given),4.6%,?,-10.0%,?,29.7
N#Cc1c(N)n(CCNC(=O)c2ccc(Cl)cc2)c2nc3ccccc3nc12,-17.1%,-1.0%,-9.7%,?,-58.0*
Cc1c(C(=O)N2CCCCC2)c(S(=O)(=O)Nc2ccc(F)cc2F)c(C)n1C,-0.3%,-10.8%,4.1%,17.6%,-14.4
CC(C)Cn1c(N)c(C(=O)COC(=O)c2ccc(O)cc2O)c(=O)n(C)c1=O,?,?,-2.0%,25.9µM*,20.7
Cc1cc(=O)[nH]c(-n2nc(C)cc2C)n1,?,23.1µM*,-23.3%,23.1µM*,15.5
CC(C)(C)CC(C)(C)c1ccc(OCCO)cc1,/,8.41µM*,/,10.6µM*,/
COc1ccc(NC(C)=O)c([N+](=O)[O-])c1[N+](=O)[O-],-9.0%,?,-8.2%,?,-68.9*

# High-throughput results as filed in PubChem BioAssay.
